# Assay results reported in PubChem BioAssay AID493191 (Broad Institute, 2011).
# Hit rate of the full screen: of about 1,300 compounds, about 330 (25%) were called active. No rule for the calls is given here. These entries were drawn from the full list. Potency and affinity values are given separately.
# Experiment: MALME3 melanoma cell viability loss, dose response, orthogonal assay for MITF inhibitor project, CellTiter-Glo, cherry-picked (AID 493191)
# Settings: CellTiter-Glo luminescence, 24 h; series mostly up to 35 µM; activity change, negative = inhibition: at the top concentration
row,Structure (SMILES),"activity change, negative = inhibition"
1,COC(=O)[C@@H](C)NC(=O)c1ccc2oc(CCc3ccccc3)nc2c1,-2.28% (inactive)
2,COC(=O)[C@@H]1C[C@]2(OC(=O)c3ccccc3)C=CC(=O)C[C@@H]2N1C(=O)OCc1ccccc1,-28.2% (inactive)
3,O=C1CN(c2ccccc2)C(=S)N1C(=O)c1ccccc1,2.12% (inactive)
4,Cc1cc(C(=O)CCl)c(C)n1CCc1ccc(F)cc1,-39.9% (inactive)
5,COc1ccc2oc3ccc(OC)cc3c(=O)c2c1,-10.7% (inactive)
6,COC(=O)c1ccc(-n2c(C)cc(C(=O)CCl)c2C)cc1,-37.5% (inactive)
7,Cc1cc(C(=O)COc2cccnc2[N+](=O)[O-])c(C)n1-c1ccccc1,-5.43% (inactive)
8,Cc1cc(-n2c(C)cc(C(=O)CCl)c2C)no1,-35.4% (inactive)
9,CC(C)(C)c1ccc(-c2noc(CCC(=O)NCC3CCCO3)n2)cc1 (stereo not drawn),-13.9% (inactive)
10,Cc1cc(NCCCn2ccnc2)n2ncc(-c3ccccc3)c2n1,-14.2% (inactive)
11,O=C(NCc1ccco1)c1ccc(COCC(F)(F)F)cc1,5.83% (inactive)
12,COc1ccc(S(=O)(=O)Nc2ccc(O)c3ccccc23)cc1,-41.7% (inactive)
13,O=[N+]([O-])c1ccccc1OCCOc1ccccc1[N+](=O)[O-],2.56% (inactive)
14,CCOC(=O)CSc1nc2cc(OCC)ccc2cc1C#N,1.72% (inactive)
15,CCOC(=O)CSC1=NC(=O)/C(=C\c2ccc(OC(C)=O)cc2)S1,-33.5% (inactive)
16,CCOc1ccc(/C=C2\SC(=S)N(CCC(=O)O)C2=O)cc1,7.91% (inactive)
17,CCOC(=O)c1sc(NC(=O)Nc2ccc(Cl)cc2)nc1C,0.663% (inactive)
18,COc1ccc(CNC(=O)CN2C(=O)C3C4C=CC(C4)C3C2=O)cc1 (stereo not drawn),-3.3% (inactive)
19,CC(C)(C)c1ccc(-c2cc(N)n[nH]2)cc1,-6.89% (inactive)
20,COCCn1c(C)cc(C(=O)CSc2nnc(C)s2)c1C,-0.249% (inactive)
21,O=C(CCl)N1c2ccccc2CCc2ccccc21,-49.2% (inactive)

row,Structure (SMILES),"activity change, negative = inhibition"
1,COc1ccc(CCC(=O)N2CCc3ccccc32)cc1,8.39% (inactive)
2,CC(=O)c1sc(N/N=C\c2ccc(N(C)C)cc2)nc1C,5.88% (inactive)
3,COc1cccc(C(=O)Nc2ccc3c(cc2=O)[C@@H](NC(C)=O)CCc2cc(OC)c(OC)c(OC)c2-3)c1,-7.94% (inactive)
4,O=C1c2ccccc2C(=O)N1CCOc1ccccc1,4.44% (inactive)
5,O=C(/C=C/c1cccc([N+](=O)[O-])c1)n1cnc2ccccc21,7.11% (inactive)
6,Cc1nc2ccccn2c1C(=O)/C=C/c1cccc([N+](=O)[O-])c1,-12.5% (inactive)
7,CCOC(=O)C(=Cc1ccc(-n2ccnc2)cc1)C(=O)OCC,-26.4% (inactive)
8,CC(=O)c1ccc(Sc2nnnn2-c2ccccc2)c([N+](=O)[O-])c1,-9.01% (inactive)
9,Cc1ccc(-n2ncc3c(SCC(N)=O)ncnc32)cc1C,6.21% (inactive)
10,CCOc1ccc2cc(C#N)c(SCC(=O)OC)nc2c1,7.87% (inactive)
11,Cc1cc(C)cc(NS(=O)(=O)c2ccc3c(c2)c(=O)n(C)c(=O)n3C)c1,2.38% (inactive)
12,N#Cc1cnn2cc(CCN3CCOCC3)c(-c3ccc(F)cc3)nc12,1.83% (inactive)
13,O=C(CCCc1ccccc1)N1CCN(C2CCCCC2)CC1,-3.56% (inactive)
14,Cc1cc(Cl)ccc1OCCCC(=O)N1CCOCC1,-4.77% (inactive)
15,O=C(Cn1nnc(-c2ccccc2Cl)n1)N1CCCCC1,8.11% (inactive)
16,Cc1ccc(C(=O)c2cccc(N)c2)cc1C,0.35% (inactive)
17,CC(C)(C)c1ccc(C(=O)N2CCCCCC2=O)cc1,6.45% (inactive)
18,O=C(CSCc1c(F)cccc1F)Nc1ccccc1,2.1% (inactive)
19,CC(C)(C)OC(=O)N1CCN(C(=O)c2nc[nH]c2C(=O)N2CCN(c3ccccc3)CC2)CC1,-26% (inactive)
20,Cc1ccsc1C(=O)OCC(=O)Nc1sccc1C(N)=O,-20.1% (inactive)
21,CCCCC(=O)N/C(N)=N/c1nc2ccccc2o1,-0.61% (inactive)

row,Structure (SMILES),"activity change, negative = inhibition"
1,Cc1c(Cl)c([N+](=O)[O-])nn1Cc1ccc(C(=O)N/N=C\c2cc(Cl)ccc2O)o1,-5.4% (inactive)
2,O=C(N/N=C/c1ccccn1)c1cc([N+](=O)[O-])cc([N+](=O)[O-])c1,-7.68% (inactive)
3,O=C(c1ccc([N+](=O)[O-])s1)N1CCN(c2ccccn2)CC1,-34.3% (inactive)
4,O=C(O)c1cc2ccccc2c(N=Nc2cccnc2)c1O,-0.206% (inactive)
5,CN(C)S(=O)(=O)c1cccc(NC(=O)CSc2nc3c(cc2C#N)C(=O)CC(C)(C)C3)c1,-8.7% (inactive)
6,O=C(c1nnsc1S(=O)(=O)c1ccc(Cl)cc1)N1CCOCC1,-35.8% (inactive)
7,Nc1ccc(-c2nc3ccc(C(=O)O)cc3s2)cc1,0.971% (inactive)
8,OCC1CCCC(n2cnc3c(=S)nc[nH]c32)O1 (stereo not drawn),-7.54% (inactive)
9,CCCC1=Nc2cc(C(=O)NCCN3CCCC3)ccc2Sc2ccccc21,-14.3% (inactive)
10,CCN1CCCC1CNC(=O)c1ccc2c(c1)NC(=O)/C(=C\c1ccc(OC)c(OC)c1)S2 (stereo not drawn),-14.6% (inactive)
11,Cc1cccc(/C=C2/Sc3ccc(C(=O)NCCN4CCCC4)cc3NC2=O)c1,-24% (inactive)
12,CCN1CCN(CCCNC(=O)c2ccc3c(Cl)c4c(nc3c2)CCCC4)CC1,-24.1% (inactive)
13,COc1cccc(/C=C2/Sc3ccc(C(=O)NCCN4CCCC4)cc3NC2=O)c1,-19.7% (inactive)
14,CCNc1nc(N)c(C(=O)c2ccc(Cl)s2)s1,-12.9% (inactive)
15,CSc1nc(N)n2nc(-c3ccc(Cl)cc3)cc2n1,-9.67% (inactive)
16,CC(C)CC(=O)/C=C/n1c(=S)oc2ccccc21,-49.6% (inactive)
17,CN(c1cccc(NC(=O)COc2ccc(Cl)cc2Cl)c1)S(C)(=O)=O,0.563% (inactive)
18,O=C(CC(=O)c1ccccc1)Nc1ccccn1,-16% (inactive)
19,CC(=O)Nc1ccc(S(=O)(=O)N2CCn3cccc3C2C)cc1 (stereo not drawn),-14% (inactive)
20,CC(=O)Nc1cccc2c1Cc1ccccc1-2,8.57% (inactive)
21,c1ccc(-c2cn3nc4c(nc3n2)CCCC4)cc1,-27.3% (inactive)

row,Structure (SMILES),"activity change, negative = inhibition"
1,O=S1(=O)CCC(NC(=S)SCc2ccccc2Br)C1 (stereo not drawn),-16% (inactive)
2,COc1cccc(-c2nnc3sc(-c4cccs4)nn23)c1,13.5% (inactive)
3,COCC(C)Nc1ncnc2c1cnn2-c1ccc(Cl)cc1 (stereo not drawn),10.2% (inactive)
4,Nc1ccccc1SC1CC(=O)N(c2ccc3c(c2)OCCO3)C1=O (stereo not drawn),4.99% (inactive)
5,Cc1ccc2nc(NC(=O)c3ccc(Br)o3)sc2c1,-5.82% (inactive)
6,COC(=O)CSC1=C(C#N)C(=O)NC(c2ccccc2)S1 (stereo not drawn),-22.9% (inactive)
7,CC(C)(C)c1ccc(OCCn2ccccc2=O)cc1,-0.875% (inactive)
8,Cc1ccc(OCCNCc2ccccc2)c(C)c1,7.74% (inactive)
9,Cc1ccc2nc3cc([N+](=O)[O-])cc([N+](=O)[O-])c3cc2c1,2.33% (inactive)
10,NC(=O)c1cc([N+](=O)[O-])ccc1NCc1ccc(N)cc1,15.2% (inactive)
11,CC(=O)N/C(N)=N/c1nc2cc(C)ccc2o1,-0.336% (inactive)
12,Cc1ccc(NC(=O)c2cnc3ccccc3n2)cc1C,-1.88% (inactive)
13,CCn1nccc1C(=O)Nc1ccc(C)c(C)c1,-11.8% (inactive)
14,CC(C)=CCc1c(O)ccc2c1OC(c1ccc(O)c(O)c1)CC2=O (stereo not drawn),3.9% (inactive)
15,Cc1c(OCC(=O)NC2CC(C)(C)NC(C)(C)C2)ccc2c1oc(=O)c1ccccc12,-54.9% (inactive)
16,COc1cc(SC)ccc1C(=O)NCCOc1ccccc1Cl,2.19% (inactive)
17,CC1CCN(CC2C(=O)O[C@@H]3C[C@@]4(C)CCC[C@H](C)C4=C[C@H]23)CC(C)(C)C1 (stereo partly drawn),-19% (inactive)
18,COc1ccc(C(=O)N/N=C/c2cc(Br)ccc2O)cc1OC,-22.8% (inactive)
19,CCOc1ccccc1NC(=O)C(=O)N/N=C/c1cc(Br)ccc1O,-22.8% (inactive)
20,COc1ccc(CCn2c(=S)[nH]c3cc(C(=O)NCc4ccco4)ccc3c2=O)cc1OC,-24.1% (inactive)
